Assay [1] has as its target Platelet-derived growth factor receptor beta (Homo sapiens) (UniProt P09619). The settings on record: at 1 µM.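 Further: each value is a mean percent inhibition.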
Assay [2] addresses Tyrosine-protein kinase FRK (Homo sapiens) (UniProt P42685). As to conditions: at 0.1 µM.
Assay [3] has the same target. The settings on record: at 1 µM.
The target in assay [4] is Protein-tyrosine kinase 2-beta (Homo sapiens) (UniProt Q14289). The settings on record: at 0.1 µM.
The target is the same in assay [5]. The settings on record: at 1 µM.
Assay [6] addresses Proto-oncogene tyrosine-protein kinase receptor Ret (Homo sapiens) (UniProt P07949). The settings on record: at 0.1 µM.
Assay [7] shares this target. The settings on record: at 1 µM.
Assay [8] has as its system Proto-oncogene tyrosine-protein kinase receptor Ret (Homo sapiens), P07949 [V804L]. As to conditions: at 0.1 µM.
Assay [9] has the same test system. The settings on record: at 1 µM.
The subject of assay [10] is Proto-oncogene tyrosine-protein kinase receptor Ret (Homo sapiens), P07949 [Y791F]. The settings on record: at 0.1 µM.
The test system is the same in assay [11]. As to conditions: at 1 µM.
In assay [12] the target is Macrophage-stimulating protein receptor (Homo sapiens) (UniProt Q04912). The settings on record: at 0.1 µM.
Assay [13] has the same target. As to conditions: at 1 µM.
The target in assay [14] is Proto-oncogene tyrosine-protein kinase ROS (Homo sapiens) (UniProt P08922). The settings on record: at 0.1 µM.
Chain of Proto-oncogene tyrosine-protein kinase ROS (Homo sapiens) (P08922 whole entry): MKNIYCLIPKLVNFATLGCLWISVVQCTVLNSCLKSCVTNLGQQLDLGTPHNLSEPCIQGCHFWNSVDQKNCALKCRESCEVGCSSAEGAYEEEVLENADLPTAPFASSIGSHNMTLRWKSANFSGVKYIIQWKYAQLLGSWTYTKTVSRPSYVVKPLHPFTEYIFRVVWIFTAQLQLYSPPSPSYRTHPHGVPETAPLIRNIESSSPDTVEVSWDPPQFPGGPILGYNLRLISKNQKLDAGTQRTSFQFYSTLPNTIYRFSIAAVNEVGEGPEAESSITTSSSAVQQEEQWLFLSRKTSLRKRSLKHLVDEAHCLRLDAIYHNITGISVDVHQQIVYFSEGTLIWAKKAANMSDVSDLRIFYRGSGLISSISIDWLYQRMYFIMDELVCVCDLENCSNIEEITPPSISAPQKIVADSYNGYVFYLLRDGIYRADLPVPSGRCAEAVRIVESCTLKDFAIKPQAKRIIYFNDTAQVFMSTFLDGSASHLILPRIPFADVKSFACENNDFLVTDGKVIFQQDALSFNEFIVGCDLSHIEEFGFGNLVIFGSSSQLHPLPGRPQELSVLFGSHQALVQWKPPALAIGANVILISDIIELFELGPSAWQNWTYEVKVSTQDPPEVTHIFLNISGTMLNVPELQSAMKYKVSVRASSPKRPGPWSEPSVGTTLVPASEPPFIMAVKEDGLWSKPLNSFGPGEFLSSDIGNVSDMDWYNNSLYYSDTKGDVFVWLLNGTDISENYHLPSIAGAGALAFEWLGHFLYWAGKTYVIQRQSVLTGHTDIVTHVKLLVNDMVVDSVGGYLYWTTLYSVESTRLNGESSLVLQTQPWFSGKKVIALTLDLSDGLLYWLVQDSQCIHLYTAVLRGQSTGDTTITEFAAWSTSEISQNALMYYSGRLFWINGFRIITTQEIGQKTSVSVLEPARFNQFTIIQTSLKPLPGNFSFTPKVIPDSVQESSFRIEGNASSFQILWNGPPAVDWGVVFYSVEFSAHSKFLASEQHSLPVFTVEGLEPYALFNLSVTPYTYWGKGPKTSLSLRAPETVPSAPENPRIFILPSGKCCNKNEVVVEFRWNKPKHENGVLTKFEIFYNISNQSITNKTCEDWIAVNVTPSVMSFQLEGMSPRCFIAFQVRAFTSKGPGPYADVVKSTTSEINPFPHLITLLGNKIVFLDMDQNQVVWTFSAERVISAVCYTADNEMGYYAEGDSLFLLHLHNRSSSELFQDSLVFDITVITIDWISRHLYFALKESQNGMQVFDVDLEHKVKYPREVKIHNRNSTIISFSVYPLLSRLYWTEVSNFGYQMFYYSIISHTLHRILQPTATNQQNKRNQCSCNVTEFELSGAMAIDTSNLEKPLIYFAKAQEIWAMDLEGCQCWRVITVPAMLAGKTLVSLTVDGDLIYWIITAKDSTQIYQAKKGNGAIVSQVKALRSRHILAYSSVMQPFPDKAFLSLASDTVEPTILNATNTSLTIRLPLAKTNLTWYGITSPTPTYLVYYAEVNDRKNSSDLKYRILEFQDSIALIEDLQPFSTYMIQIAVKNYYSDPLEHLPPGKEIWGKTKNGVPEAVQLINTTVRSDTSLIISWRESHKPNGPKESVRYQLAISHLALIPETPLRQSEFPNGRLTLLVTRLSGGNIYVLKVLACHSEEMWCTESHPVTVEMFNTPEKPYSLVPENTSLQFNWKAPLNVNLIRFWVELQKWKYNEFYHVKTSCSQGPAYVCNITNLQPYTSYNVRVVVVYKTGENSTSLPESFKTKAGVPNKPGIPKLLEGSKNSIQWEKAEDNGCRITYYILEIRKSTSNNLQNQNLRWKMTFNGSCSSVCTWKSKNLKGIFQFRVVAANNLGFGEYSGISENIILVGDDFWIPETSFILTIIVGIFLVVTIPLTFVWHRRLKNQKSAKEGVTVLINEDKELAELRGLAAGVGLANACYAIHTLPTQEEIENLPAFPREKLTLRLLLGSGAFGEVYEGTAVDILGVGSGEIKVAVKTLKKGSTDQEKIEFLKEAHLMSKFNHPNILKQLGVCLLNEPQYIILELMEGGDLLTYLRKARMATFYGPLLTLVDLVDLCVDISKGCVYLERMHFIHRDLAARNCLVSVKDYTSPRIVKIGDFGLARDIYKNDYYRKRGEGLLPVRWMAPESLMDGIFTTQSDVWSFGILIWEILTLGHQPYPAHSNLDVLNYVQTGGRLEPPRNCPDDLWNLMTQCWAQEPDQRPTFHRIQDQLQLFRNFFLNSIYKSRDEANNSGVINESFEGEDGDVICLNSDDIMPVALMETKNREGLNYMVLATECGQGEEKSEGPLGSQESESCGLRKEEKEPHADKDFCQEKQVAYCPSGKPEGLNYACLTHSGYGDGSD
Assay [15] shares this target. The settings on record: at 1 µM.
The target in assay [16] is Proto-oncogene tyrosine-protein kinase Src (Homo sapiens) (UniProt P12931). As to conditions: at 0.1 µM.
Assay [17] shares this target. As to conditions: at 1 µM.
The target in assay [18] is Tyrosine-protein kinase Srms (Homo sapiens) (UniProt Q9H3Y6). The settings on record: at 0.1 µM.
Chain of Tyrosine-protein kinase Srms (Homo sapiens) (Q9H3Y6 whole entry): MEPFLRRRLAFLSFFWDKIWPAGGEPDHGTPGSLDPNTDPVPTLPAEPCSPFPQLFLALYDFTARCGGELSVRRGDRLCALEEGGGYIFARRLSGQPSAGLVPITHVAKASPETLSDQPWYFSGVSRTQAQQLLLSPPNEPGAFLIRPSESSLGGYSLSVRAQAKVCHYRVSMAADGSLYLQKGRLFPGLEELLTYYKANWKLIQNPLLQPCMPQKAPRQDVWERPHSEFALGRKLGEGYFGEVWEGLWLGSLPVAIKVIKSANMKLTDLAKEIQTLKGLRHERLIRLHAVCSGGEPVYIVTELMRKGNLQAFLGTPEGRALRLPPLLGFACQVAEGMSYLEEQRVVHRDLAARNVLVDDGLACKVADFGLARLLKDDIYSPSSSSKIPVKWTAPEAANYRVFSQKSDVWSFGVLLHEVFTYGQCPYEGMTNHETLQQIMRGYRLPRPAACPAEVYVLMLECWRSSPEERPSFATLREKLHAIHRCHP
Assay [19] shares this target. As to conditions: at 1 µM.
In assay [20] the target is Tyrosine-protein kinase SYK (Homo sapiens) (UniProt P43405). As to conditions: at 0.1 µM.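 Further: reported percentages are mean inhibition values for SYK.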

Chain of Proto-oncogene tyrosine-protein kinase receptor Ret (Homo sapiens), P07949 [V804L] (P07949 whole entry V804L): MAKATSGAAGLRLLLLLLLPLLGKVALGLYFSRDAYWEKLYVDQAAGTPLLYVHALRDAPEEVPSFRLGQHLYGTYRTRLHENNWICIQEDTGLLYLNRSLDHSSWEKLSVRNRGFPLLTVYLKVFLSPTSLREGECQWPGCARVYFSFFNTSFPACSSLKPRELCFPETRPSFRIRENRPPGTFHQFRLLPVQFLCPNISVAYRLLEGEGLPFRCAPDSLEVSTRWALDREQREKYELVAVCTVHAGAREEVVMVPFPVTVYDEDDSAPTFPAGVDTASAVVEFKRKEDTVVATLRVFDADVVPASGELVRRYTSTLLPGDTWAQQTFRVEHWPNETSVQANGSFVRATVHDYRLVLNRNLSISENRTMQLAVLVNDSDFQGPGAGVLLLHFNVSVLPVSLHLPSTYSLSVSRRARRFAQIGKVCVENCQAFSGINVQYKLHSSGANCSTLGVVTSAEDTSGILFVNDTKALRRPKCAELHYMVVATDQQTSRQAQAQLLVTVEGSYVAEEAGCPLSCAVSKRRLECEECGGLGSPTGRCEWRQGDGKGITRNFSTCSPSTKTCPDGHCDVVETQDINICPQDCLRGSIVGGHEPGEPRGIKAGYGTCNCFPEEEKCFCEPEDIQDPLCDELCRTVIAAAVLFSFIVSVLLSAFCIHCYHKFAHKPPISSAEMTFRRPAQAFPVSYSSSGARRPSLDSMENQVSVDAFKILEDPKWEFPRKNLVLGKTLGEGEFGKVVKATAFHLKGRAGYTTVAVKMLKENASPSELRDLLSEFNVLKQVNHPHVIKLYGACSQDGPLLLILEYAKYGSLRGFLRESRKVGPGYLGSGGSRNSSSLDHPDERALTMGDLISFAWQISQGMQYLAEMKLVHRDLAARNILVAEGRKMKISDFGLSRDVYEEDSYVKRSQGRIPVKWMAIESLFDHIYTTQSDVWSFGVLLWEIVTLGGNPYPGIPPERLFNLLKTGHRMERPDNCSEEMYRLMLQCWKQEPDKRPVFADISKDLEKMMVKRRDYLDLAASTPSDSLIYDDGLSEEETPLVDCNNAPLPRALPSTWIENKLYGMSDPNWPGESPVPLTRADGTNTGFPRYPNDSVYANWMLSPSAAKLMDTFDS
Chain of Protein-tyrosine kinase 2-beta (Homo sapiens) (Q14289 whole entry, looked up): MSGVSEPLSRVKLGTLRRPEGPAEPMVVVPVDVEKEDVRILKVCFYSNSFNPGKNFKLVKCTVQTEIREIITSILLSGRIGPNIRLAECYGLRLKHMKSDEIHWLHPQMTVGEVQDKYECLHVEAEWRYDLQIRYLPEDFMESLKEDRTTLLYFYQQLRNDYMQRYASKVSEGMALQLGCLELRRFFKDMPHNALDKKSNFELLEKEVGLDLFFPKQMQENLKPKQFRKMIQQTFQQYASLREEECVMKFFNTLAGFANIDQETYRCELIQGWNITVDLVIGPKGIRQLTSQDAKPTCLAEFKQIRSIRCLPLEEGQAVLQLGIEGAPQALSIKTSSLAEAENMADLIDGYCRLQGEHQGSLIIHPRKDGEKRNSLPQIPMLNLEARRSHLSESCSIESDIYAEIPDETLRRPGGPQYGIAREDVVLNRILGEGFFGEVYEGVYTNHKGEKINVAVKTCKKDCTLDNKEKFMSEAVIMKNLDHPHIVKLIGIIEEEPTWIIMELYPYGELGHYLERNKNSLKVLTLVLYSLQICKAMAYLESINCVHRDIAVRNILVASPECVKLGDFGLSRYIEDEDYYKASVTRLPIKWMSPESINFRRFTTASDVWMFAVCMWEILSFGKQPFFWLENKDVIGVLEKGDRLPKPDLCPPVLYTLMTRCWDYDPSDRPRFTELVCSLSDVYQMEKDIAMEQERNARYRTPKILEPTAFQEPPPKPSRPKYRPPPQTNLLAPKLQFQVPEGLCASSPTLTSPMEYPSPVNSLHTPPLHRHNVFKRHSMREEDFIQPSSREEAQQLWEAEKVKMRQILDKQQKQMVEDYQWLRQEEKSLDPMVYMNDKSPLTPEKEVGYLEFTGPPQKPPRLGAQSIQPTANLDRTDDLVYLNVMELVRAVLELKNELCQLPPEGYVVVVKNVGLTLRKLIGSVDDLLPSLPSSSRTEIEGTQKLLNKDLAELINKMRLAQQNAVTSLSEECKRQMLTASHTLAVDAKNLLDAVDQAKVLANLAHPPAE
Chain of Proto-oncogene tyrosine-protein kinase receptor Ret (Homo sapiens) (P07949 whole entry): as the sequence (P07949 whole entry V804L) above, with L804V counted along it
Chain of Proto-oncogene tyrosine-protein kinase receptor Ret (Homo sapiens), P07949 [Y791F] (P07949 whole entry Y791F): as the sequence (P07949 whole entry V804L) above, with Y791F, L804V counted along it

As a reminder, the inhibition is the change of the read-out against control, counted positive when it falls. `COC(=O)c1sc(-n2cnc3cc(OC)c(OC)cc32)cc1OCc1ccccc1C(F)(F)F`: the inhibition in assay [1] worked out at 54.9%; in [2], 2.68%; in [3], 2.31%; in assay [4], 11.6%; in [5], 10.7%; in assay [6], 24.8%. Also, the inhibition in assay [7] came out at 64.5%; in [8], 9.09%; in assay [9], 27.8%; in assay [10], 25.1%; in [11], 52.3%; in assay [12], 0.58%. Also, the inhibition was 1.46% in assay [13]; 6.32% in [14]; 12.3% in [15]; 1.51% in [16]; 24.7% in [17]; -2.13% in assay [18]. For the same molecule, the inhibition in assay [19] was -3.45%; in [20], -5.15%.

As for `CCn1c(-c2nonc2N)nc2c(C#CC(C)(C)O)nc(OC[C@H](N)c3ccccc3)cc21`, the inhibition is 57.2% in [1]; -0.38% in assay [2]; 2.68% in assay [3]; 1.28% in assay [4]; 9.96% in assay [5]; 6.89% in [6]. Further, the inhibition in assay [7] turned out to be 38%; in assay [8], 1.38%; in assay [9], 6.67%; in assay [10] it was 18.6%; in [11] it was 41.3%; in assay [12], 4.34%. Further, the inhibition in [13] is -1.45%; in assay [14] it was 9.15%; in assay [15], 9.48%; in [16], 8.29%; in assay [17] it was 13.7%; in assay [18] it was 2.09%. Further, the inhibition was 1.99% in assay [19] and 2.17% in [20].

Regarding `NC(=O)c1sc(-n2cnc3ccc(C(F)(F)F)cc32)cc1OCc1ccccc1Br`, the inhibition in assay [1] turned out to be 7.98%; in [2], 2.51%; in assay [3], 2.35%; in assay [4], 9.64%; in assay [5], 12.8%; in assay [6], 1.18%. Moreover, the inhibition was 4.33% in assay [7]; 2.41% in [8]; 3.36% in assay [9]; 3.67% in assay [10]; 11.1% in [11]; 4.35% in assay [12]. The inhibition in assay [13] was 5.41%; in [14], 3.4%; in assay [15] it was 9.36%; in assay [16], 1.66%; in [17], 10.1%; in [18] it was -1.61%. Moreover, the results for the inhibition in assay [19] and in [20] were -2.09% and -5.63%, respectively.

Regarding `Cc1cccc(Nc2ncc(-c3ccccc3)o2)c1`, the inhibition in [1] is 37.2%; in [2], -0.04%; in assay [3] it was 3.76%; in assay [4], -0.77%; in assay [5], 4.02%; in assay [6], 1.88%. The inhibition turned out to be 7.33% in assay [7]; 0.92% in [8]; 4.53% in assay [9]; 2.77% in assay [10]; 6.11% in assay [11]; 3.38% in assay [12]. Besides, the inhibition was -0.6% in assay [13]; 6.3% in assay [14]; 7.89% in assay [15]; 8.62% in [16]; 19.3% in assay [17]; 0.16% in [18]. For the same molecule, the inhibition is -0.12% in assay [19] and 1.35% in [20].

With `COc1ccc(-c2nn3ncccc3c2-c2ccnc(Nc3ccc4c(c3)OCCO4)n2)cc1`, the inhibition is 20.6% in assay [1]; 0.87% in [2]; 3.44% in assay [3]; -3.39% in [4]; 10.2% in assay [5]; 8.94% in assay [6]. Besides, the inhibition in assay [7] is 47.3%; in assay [8], 3.01%; in assay [9], 3.4%; in assay [10], 11.7%; in [11], 56.2%; in assay [12] it was -3.38%. Moreover, the inhibition in assay [13] amounted to 8.88%; in [14], 6.79%; in assay [15], 21.9%; in [16], 7.57%; in [17], 51.7%; in [18] it was 0.02%. Also, the inhibition in [19] worked out at 0.99%; in assay [20] it was 1.19%.

As to `CNC(=O)c1cncc(/C=C/c2ccccc2Cl)c1`, the inhibition was 20% in [1]; 0.04% in assay [2]; 0.05% in assay [3]; -1.7% in assay [4]; -0.21% in [5]; 4.56% in assay [6]. Also, the inhibition was 7.64% in [7]; 0.9% in [8]; 10% in assay [9]; 0.47% in assay [10]; 22.8% in assay [11]; 2.22% in assay [12]. The inhibition was 7.21% in assay [13]; -2.16% in assay [14]; 2.7% in [15]; 10.1% in assay [16]; 7.14% in [17]; 1.76% in assay [18]. Moreover, the results for the inhibition in assay [19] and in [20] were 3.3% and 7.26%, respectively.

For `Cc1ccc2c(-c3ccnc(Nc4ccccc4)n3)c(-c3ccc(F)cc3)nn2n1`, the inhibition worked out at 68.1% in assay [1]; 3.09% in [2]; 14.2% in assay [3]; 15.2% in assay [4]; 47.5% in assay [5]; 14.8% in assay [6]. In addition, the inhibition in assay [7] was 46.6%; in assay [8], 1.27%; in [9] it was 0.44%; in assay [10] it was 14.7%; in [11], 50.7%; in [12], 0.11%. Further, the inhibition in assay [13] is 3.58%; in [14], 2.77%; in [15], 5.97%; in assay [16], 15.3%; in assay [17], 63.2%; in assay [18], 1.58%. Further, the values for the inhibition in [19] and in assay [20] were 9.73% and -2.66%, respectively.

These data come from ChEMBL document CHEMBL1961873, “Compounds: GSK PKIS; Assays: Nanosyn kinase panel” (2012).
